The values below come from PubChem BioAssay AID493169 (National Center for Advancing Translational Sciences (NCATS), 2011).

A short description of the experiment: CHOP2 Reporter Counterscreen Assay for Inhibitors of Ubiquitin-specific Protease USP2a.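 Further: activated enterokinase alone at 50 pM in a cell-free format rather than USP2a or CHOP2; nearly all actives have a fitted effect of over 55% in size.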 The method, boiled down: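 Fluorescence (485/531 nm) read 10 min after adding 25nM reporter substrate to 50 pM activated EK preincubated 30 min RT with compound; Tris pH 8.0/CaCl2/CHAPS buffer. Data normalized to buffer-alone inhibition; concentration-response curves fitted.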
A general note: A counterscreen serves to expose hits that act by an unwanted route or on another target.

Each structure is given as a SMILES string. Inconclusive results are not listed. Entries that show only a call come without a potency. Active and inactive are the calls of the source. The call rests on the fitted dose curve; in most records, active means well fitted inhibition curve with a large enough effect; inconclusive means small, poorly fitted or top-dose-only effect; inactive means flat fitted curve, though single readings scatter.
Potency means the concentration at half of the fitted maximal effect.

`CCOc1cc(N2CCOCC2)c(OCC)cc1NC(=O)Cc1cn2ccsc2n1`: the Potency entry was “inactive”.

For `COc1cc(C(c2c(C)[nH][nH]c2=O)c2c(C)[nH][nH]c2=O)ccc1OCc1ccc([N+](=O)[O-])cc1`, the Potency result is “inactive”.

Regarding `O=C(Cc1ccc(S(=O)(=O)N2CCOCC2)s1)Nc1nc2c(s1)CCCC2`, the Potency was 10 µM (active).

Turning to `CCCCC1NC(C(=O)O)CS1` (stereo not given), the Potency entry is “inactive”.

For `C=CCn1c(O)c(C(CC)=NCCN2CCOCC2)c(=O)[nH]c1=O`, the Potency result is “inactive”.

`Nc1ccc2nc(-c3ccc(N)c(Cl)c3)[nH]c2c1`: the Potency result is “inactive”.

Take `COc1ccc(NC(=O)CSc2nnc(-c3ccccc3Cl)n2Cc2ccco2)c(OC)c1`: the Potency entry was “inactive”.

Consider `Cc1sc2nc(CN3CCN(c4ccc(O)cc4)CC3)[nH]c(=O)c2c1C`, for which the Potency result is “inactive”.

Turning to `O=C(O)C1CCN1C1CCCCC1` (stereo not given), the Potency result is “inactive”.

For the compound `CCOc1ccc2[nH]c(=O)c(CN(CCc3ccccc3)C(=O)c3cnccn3)cc2c1`, the Potency result is “inactive”.

As to `Cc1ccc(C(=O)COC(=O)CNC(=O)CN2C(=O)c3ccccc3C2=O)cc1`, the Potency result was “inactive”.

In the case of `CC(=O)Nc1ccc(Nc2cc(C)nc(Nc3ccc(NC(C)=O)cc3)n2)cc1`, the Potency entry is “inactive”.

With `O=S(=O)(c1ccccc1)N(CC1CO1)c1cc(Cl)ccc1Cl` (stereo not given), the Potency entry is “inactive”.

As to `CC(C)CC(c1nnnn1CC1CCCO1)N1CCN(c2nc3ccccc3s2)CC1` (stereo not given), the Potency entry is “inactive”.

For `CC(C)CCn1c(CN2CCN(C(=O)c3ccco3)CC2)nc2c1c(=O)n(C)c(=O)n2C`, the Potency result is “inactive”.

On to `COc1ccc(S(=O)(=O)N2CCCC2C(=O)NCc2cccs2)cc1` (stereo not given), for which the Potency result was “inactive”.

Consider `O=C(CNC(=O)c1ccco1)Nc1ccc(S(=O)(=O)N2CCCC2)cc1`, for which the Potency entry was “inactive”.

With `Cc1c(NC(=O)C2CCCN(S(=O)(=O)c3cnc[nH]3)C2)c(=O)n(-c2ccccc2)n1C` (stereo not given), the Potency result was “inactive”.

With `CCN1C(=O)C(NC(C)=O)c2cc(OC)ccc21` (stereo not given), the Potency result was “inactive”.

Consider `C=CCOc1cccc(C2C(C(=O)c3ccco3)=C(O)C(=O)N2CCN(CC)CC)c1` (stereo not given), for which the Potency result was “inactive”.

As to `CCCNC(=O)NCc1ccc(N2CCCC2=O)cc1`, the Potency entry is “inactive”.

As to `CCOc1ccc(-c2ccc(/C=C3/C(=N)N4C(C)=CSC4=NC3=O)o2)c([N+](=O)[O-])c1`, the Potency entry was “inactive”.

Take `C=CCSC1=N/C(=C\C=C\c2ccco2)C(=O)S1`: the Potency was 7.94 µM (active).

Consider `O=C1COc2ccc(C(=O)COC(=O)/C=C/c3ccc(Br)o3)cc2N1`, for which the Potency is 2.82 µM (active).

As to `O=C1c2ccccc2C(=O)N1CCCCn1c(=O)oc2ccccc21`, the Potency result was “inactive”.

Turning to `Nc1ccccc1S(=O)(=O)NC1=NCCCCC1`, the Potency entry is “inactive”.

Regarding `COc1ccc(CCN2C(=O)/C(=C\c3ccco3)SC2=S)cc1OC`, the Potency entry was “inactive”.

With `O=C1NC[C@@H](c2ccccc2)OC(=O)[C@@H](Cc2ccc(F)cc2)CC/C=C/C[C@@H]1CC(=O)N(CCO)Cc1ccccc1`, the Potency result is “inactive”.

Take `O=C(Nc1ccc(Oc2ccc(Cl)cc2)cc1)c1ncn[nH]1`: the Potency result is “inactive”.

For `CCOC(=O)C1CCN(CC(O)COc2ccc(C(C)(C)C)cc2)CC1` (stereo not given), the Potency entry was “inactive”.

Take `COc1ccc(OC)c(NC(=O)CSc2nc(O)cc(=O)n2CC(C)C)c1`: the Potency entry was “inactive”.

With `C[C@H](CO)N1C[C@H](C)[C@@H](CN(C)S(=O)(=O)c2cn(C)cn2)Oc2ccc(NC(=O)Cn3cnnn3)cc2C1=O`, the Potency result was “inactive”.

Take `Cc1c2c(=O)n(-c3nc4ccccc4s3)nc-2cc(O)n1Cc1ccccc1`: the Potency was 11.2 µM (active).

For `COc1ccc(/C=C2/SC(=S)N(c3ccc(S(=O)(=O)Nc4nccs4)cc3)C2=O)cc1`, the Potency is 11.2 µM (active).

In the case of `O=C(NCc1ccccc1)C1CCC1`, the Potency entry was “inactive”.

For the compound `O=C(O)c1cccc(-n2cccc2/C=C2/NC(=O)N(c3ccc(Cl)cc3)C2=O)c1`, the Potency is 2 µM (active).

In the case of `O=C(Nc1ccc(S(=O)(=O)Nc2ncccn2)cc1)c1ccc(S(=O)(=O)N2CCCC2)cc1`, the Potency entry was “inactive”.

For the compound `O=C(N/N=C/c1ccc(-c2ccc(S(=O)(=O)Nc3ncccn3)cc2)o1)c1cc2ccccc2cc1O`, the Potency is 3.98 µM (active).

As to `O=C1/C(=C/C=C/c2ccco2)SC(=S)N1c1ccc(O)cc1`, the Potency was 2.82 µM (active).

Regarding `COc1ccc(N(C(=O)C(C)C)S(=O)(=O)c2ccc(Cl)cc2)cc1`, the Potency result is “inactive”.

For the compound `Cc1cc(C(=O)CSc2nnc(Nc3ccccc3F)s2)c(C)n1CC1CCCO1` (stereo not given), the Potency result is “inactive”.

For `COc1ccc2[nH]c(=O)c(CN(C3CCCCC3)C(c3nnnn3Cc3ccco3)C(C)C)cc2c1` (stereo not given), the Potency is 10 µM (active).

As for `COc1ccc(-c2nc(C#N)c(NCC3CCCO3)o2)cc1OC` (stereo not given), the Potency entry was “inactive”.

For `COc1ccc(Cl)cc1C(=O)Nc1cccc(-c2ccc3nncn3n2)c1`, the Potency is 10 µM (active).

In the case of `CCC(C(=O)NCc1ccccc1OC)n1nc(C)n2c(cc3occc32)c1=O` (stereo not given), the Potency result is “inactive”.

Turning to `CCCNC(=O)CS(=O)Cc1nc(-c2ccccc2C)oc1C` (stereo not given), the Potency entry is “inactive”.

Take `O=C(CSCc1cnn(-c2ccccc2)c1-n1cccc1)NCC1CCCO1` (stereo not given): the Potency result is “inactive”.

Take `Cc1ccc(OCC(=O)Nc2ccc(N3CCCC3)cc2)cc1C`: the Potency is 10 µM (active).

On to `O=C(CCn1c(=O)c2ccccc2n(Cc2ccccc2)c1=O)NCc1ccc2c(c1)OCO2`, for which the Potency result is “inactive”.

Take `CCC(C)NC(=O)CSC1=Nc2ccccc2C2=NC(c3ccccc3)C(=O)N12` (stereo not given): the Potency entry was “inactive”.

Turning to `O=C(C[n+]1ccc(-c2cc(C(=O)Nc3cccc(C(F)(F)F)c3)c3ccccc3n2)cc1)c1cccc([N+](=O)[O-])c1`, the Potency result was “inactive”.

Regarding `COc1ccc(/C=C2\SC(=S)N(NS(=O)(=O)c3ccc(C)cc3)C2=O)c(OC)c1`, the Potency result was “inactive”.

Take `CN(C)CCOCCP(=O)(c1ccccc1)c1ccccc1`: the Potency entry is “inactive”.

For `O=c1cc(CO)oc(CN2CCN(Cc3ccccc3)CC2)c1O`, the Potency result was “inactive”.

For `O=C(NCCC1=CCCCC1)C1CCCN(S(=O)(=O)c2cnc[nH]2)C1` (stereo not given), the Potency entry was “inactive”.

In the case of `COc1ccc(NC(=O)CN(Cc2ccccc2)S(C)(=O)=O)cc1`, the Potency result was “inactive”.

In the case of `CC(=O)OCC(=O)Nc1ccc(Cl)cc1Cl`, the Potency entry is “inactive”.

On to `COc1cc(/C=C/c2cc[n+](C)cc2)ccc1OCC(=O)Nc1ccc(Cl)c(Cl)c1`, for which the Potency is 11.2 µM (active).

`O=C(O)c1cccc(S(=O)(=O)NNc2ccccc2C(F)(F)F)c1`: the Potency entry is “inactive”.

On to `Cc1ccc(-c2c(C#N)c(N)nc3c2CCCCC3)o1`, for which the Potency entry was “inactive”.

Take `Oc1ccccc1/C=N/Nc1ncc(Br)cn1`: the Potency result was “inactive”.

For the compound `O=C(Nc1nnc(SCC(=O)N2CCCC2)s1)C1CC(=O)N(c2ccc(F)cc2)C1` (stereo not given), the Potency was 10 µM (active).

`CCCn1c(N2CCN(Cc3cccc(C)c3)CC2)nc2c1c(=O)[nH]c(=O)n2C`: the Potency result was “inactive”.

With `Cc1ccc(N2CN=c3s/c(=C\c4cccnc4)c(=O)n3C2)cc1`, the Potency entry was “inactive”.

In the case of `O=C(CC(C(=O)O)C1CCCO1)NCCc1ccc2c(c1)OCO2` (stereo not given), the Potency entry was “inactive”.

In the case of `COc1cccc(NC(=O)CSc2nncn2-c2ccccn2)c1`, the Potency entry was “inactive”.

With `CCOC(=O)c1[nH]c2ccc(OC)cc2c1NC(=O)CCN1CCC(C)CC1`, the Potency result is “inactive”.

Turning to `COc1ccc(/C=C(\NC(=O)c2ccc(OC)c(OC)c2)C(=O)N2CCN(C)CC2)cc1`, the Potency entry was “inactive”.

On to `CCC(=O)c1ccc(OCC(=O)NC2CCN(Cc3ccccc3)CC2)cc1`, for which the Potency result was “inactive”.

As to `Cc1ccc(S(=O)(=O)Nc2cc(C)c(O)c(S(=O)(=O)c3ccc(C)cc3)c2)cc1`, the Potency result is “inactive”.

As to `O=C(CSc1nc2ccccc2s1)NCCCN1CCOCC1`, the Potency entry was “inactive”.

Consider `NS(=O)(=O)c1cc(C(=O)NC2CCSc3ccccc32)ccc1Cl` (stereo not given), for which the Potency was 10 µM (active).

Turning to `CCc1cc2cccc(C)c2nc1SCC(=O)N1CCN(C(=O)c2ccco2)CC1`, the Potency result is “inactive”.

As for `CC(=O)O[C@H]1[C@H](O)[C@H](Oc2c(O)c(C)c3c4c2[C@@H](C)CC[C@@H]4[C@@H](C)C[C@H]3C=C(C)C)O[C@@H](C)[C@H]1O`, the Potency entry is “inactive”.

Regarding `Cc1noc(/C=C/c2ccco2)c1S(=O)(=O)N1CCC(C(=O)N2CCc3ccccc3C2)CC1`, the Potency result was “inactive”.

With `CC1=NN(c2ccc(C(=O)O)cc2)C(=O)/C1=C\c1ccc(OC(=O)c2cccs2)cc1`, the Potency is 3.55 µM (active).

On to `Cc1ccc(C(=O)N(c2c(C)n(C)n(-c3ccccc3)c2=O)C(C)C)cc1`, for which the Potency entry was “inactive”.

Regarding `CCCSCCCNC(=O)CC1Oc2ccccc2NC1=O` (stereo not given), the Potency result was “inactive”.

Take `C#CCOCCOCCOCCNc1nc(N2CCN(C(=O)CCCCCCCCCCNC(=O)[C@@H](CCSC)n3cc(CCO)nn3)CC2)nc(N2CCN(C(=O)CCCCCCCCCCNC(=O)[C@H](CCCN=C(N)N)n3cc(C[C@@H](C)CC)nn3)CC2)n1`: the Potency was 2.51 µM (active).

Take `COc1cccc(NC(=O)Cc2ccccc2)c1`: the Potency result is “inactive”.

On to `Cn1c(SCc2nc3ccccc3s2)nnc1-c1cccs1`, for which the Potency result was “inactive”.

Regarding `Cc1cc(SCC(=O)Nc2ccccc2)nc(C)n1`, the Potency entry is “inactive”.

As to `CCOC(=O)c1c(C)c(C(=O)O)n(C)c1C`, the Potency entry is “inactive”.

With `COc1ccc(C(=O)N/C(=C\c2cccs2)C(=O)N2CCN(C)CC2)cc1OC`, the Potency entry was “inactive”.

With `CCOC(=O)N1CCN(C(=O)c2cc3c(ccc4ccccc43)oc2=O)CC1`, the Potency result was “inactive”.

With `C[C@@H]1CN([C@@H](C)CO)C(=O)c2cc(NC(=O)CCC(F)(F)F)ccc2O[C@H]1CN(C)S(=O)(=O)c1ccc(Cl)cc1`, the Potency entry is “inactive”.

On to `CCC(=O)Nc1c2c(nn1-c1ccc(F)cc1)CS(=O)C2` (stereo not given), for which the Potency result is “inactive”.

As to `C#CCOCCOCCOCCNc1nc(N2CCN(C(=O)CCCCCCCCCCNC(=O)Cn3cc(CCCCCN)nn3)CC2)nc(N2CCN(C(=O)CCCCCCCCCCNC(=O)[C@H]([C@@H](C)CC)n3cc(CCCCCN)nn3)CC2)n1`, the Potency is 5.62 µM (active).

`O=C(NNC(=O)c1cc2ccccc2cc1O)Nc1ccccc1F`: the Potency entry was “inactive”.

Consider `CCCCCCCCCCC[N+](C)(C)CC/C=C1/c2ccccc2Sc2ccc(Cl)cc21`, for which the Potency was 11.2 µM (active).

Turning to `COCCCNCCCOc1ccc(C)cc1Br`, the Potency entry is “inactive”.

Regarding `O=C(Nc1ccc2nc(-c3ccco3)c(-c3ccco3)nc2c1)N1CCN(c2ccccn2)CC1`, the Potency was 2.82 µM (active).

Consider `CSCCC(NC(=O)c1cc(C(C)(C)C)oc1C)C(=O)O` (stereo not given), for which the Potency result was “inactive”.

For the compound `COC1=CCC2([N+](=O)[O-])CN(CCO)CC1([N+](=O)[O-])C2` (stereo not given), the Potency entry is “inactive”.

On to `O=C(Cc1cccs1)Nc1ccc(S(=O)(=O)N2CCCCC2)cc1`, for which the Potency was 7.94 µM (active).
